Only some compounds are listed: those with a hit (about 8.1% of all), similar ones and a draw of the others.
ClpP mod – qHTS Assay for Activators of ClpP; Potency, µM (top dose mostly 57.5 µM), for inactives: top-dose activity change, negative = active; purified B. subtilis ClpP, FRET peptide cleavage, 20 min; ATP-dependent Clp protease proteolytic subunit (Bacillus subtilis (strain 168)), P80244; AID 651965, 2013; actives 1.9% (n = 340,000); active = well fitted falling curve with a large enough effect; inconclusive = small, poorly fitted or top-dose-only effect; inactive = no such curve, though single readings can be large or run the other way; note: potency is the fitted concentration of half-maximal effect; the source files actives as falling curves though it sought activators and does not explain the sign; nearly all actives have a fitted effect of over 65% in size
Target sequence (P80244 whole entry, looked up): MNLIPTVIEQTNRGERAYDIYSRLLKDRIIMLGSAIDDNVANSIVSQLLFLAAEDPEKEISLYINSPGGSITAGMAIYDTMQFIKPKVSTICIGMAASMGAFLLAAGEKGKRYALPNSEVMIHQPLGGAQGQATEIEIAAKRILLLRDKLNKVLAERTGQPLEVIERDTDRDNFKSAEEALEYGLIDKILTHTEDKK
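FRET quenching reversal measured ClpP activation: 10 microg/mL B. subtilis ClpP at pH 8 with the FRET-FV decapeptide, read at 430 nm after 320 nm excitation. The 20-min minus 0-min signal was scaled between DMSO/no-enzyme wells and ADEP (5.8 microM final).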
Sfp PPTase inh – qHTS Assay for Inhibitors of Bacillus subtilis Sfp phosphopantetheinyl transferase (PPTase); 4'-phosphopantetheinyl transferase ffp (Bacillus subtilis), Q9F4F7; Biochemical Sfp PPTase activity, qHTS; Potency, µM, without a hit: largest response in the series, negative = inhibition, usual class: inhibitors; AID 1490, 2009; actives 3.5% (n = 310,000);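 note: the enzyme is Sfp with the accession as filed and its product quenches rhodamine fluorescence; potency is the fitted concentration of half-maximal effect; 0% = enzyme reaction without inhibitor and -100% = no enzyme wells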
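Fluorescence-quenching assay: 15 nM Sfp-PPTase preincubated 15 min at room temperature with compound, then 5 uM rhodamine-CoA and 12.5 uM BHQ-2-labelled YbbR peptide added. Fluorescence (ex 525/em 598 nm) read at start and after 30 min; difference gives rate.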
RORgamma inh – qHTS for inhibitors of ROR gamma transcriptional activity | Drosophila S2 Gal4-RORgamma UAS-luciferase reporter, 20 h | Potency, µM (series often up to 53.6 µM), for inactives: at the highest dose activity change, negative = inhibition, hits mostly inhibitors | actives 5.4% (n = 310,000) | AID 2551, 2010; note: potency is the fitted concentration of half-maximal effect; % is set by controls: 0 for no effect and ±100 for the full control effect; nearly all actives have a fitted effect of over 60% in size
Target sequence (P51450 whole entry, looked up, the tested form may be a part): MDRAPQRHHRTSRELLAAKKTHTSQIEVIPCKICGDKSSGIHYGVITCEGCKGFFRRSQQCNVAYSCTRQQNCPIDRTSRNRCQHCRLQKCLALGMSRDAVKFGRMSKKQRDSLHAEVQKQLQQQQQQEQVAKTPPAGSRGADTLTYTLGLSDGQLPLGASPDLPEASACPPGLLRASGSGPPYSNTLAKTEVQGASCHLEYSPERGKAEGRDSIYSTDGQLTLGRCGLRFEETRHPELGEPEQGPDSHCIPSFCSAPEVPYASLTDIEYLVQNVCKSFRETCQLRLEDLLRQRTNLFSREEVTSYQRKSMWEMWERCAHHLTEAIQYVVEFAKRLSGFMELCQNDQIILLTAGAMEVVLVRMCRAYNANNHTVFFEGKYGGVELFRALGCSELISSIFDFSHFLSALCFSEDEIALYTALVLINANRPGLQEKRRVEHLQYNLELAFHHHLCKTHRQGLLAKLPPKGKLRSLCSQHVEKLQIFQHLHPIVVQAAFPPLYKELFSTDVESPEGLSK
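Luciferase reporter read in Schneider cells carrying Gal4-RORγ (mouse) and UAS-Photinus luciferase; cells given compound 1 h before 700 uM copper sulfate induction, then incubated 20 h at ambient temperature.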
Epigenetic reg – Quantitative High-Throughput Screen for Regulators of Epigenetic Control. actives 0.2% (n = 280,000). Potency, µM (highest dose often 53.9 µM), for the others: at the highest dose GFP activation, hits mostly activators. murine LDR cells, GFP reporter derepression, 30 h; note: potency is the fitted concentration of half-maximal effect; % of control where 0% means no effect; nearly all actives have a fitted effect of over 60% in size
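Derepression of a silenced CMV-GFP reporter in murine LDR cells is scored by enumerating GFP-positive cells with a laser-scanning microplate cytometer after 30 hours of treatment at 37 C.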
PINK1 modulator – A Quantitative High throughput Screen to Identify Chemical Modulators of PINK1 Expression. Potency, µM (doses to about 76.6 µM), for the others: top-dose activation (PINK1 increase), usual class: activators. PINK1 immunofluorescence, high-content cytometry, 24 h. actives 0.2% (n = 410,000); active = well fitted activation curve with a large enough effect; inconclusive = small, poorly fitted or top-dose-only effect; cell line not stated here; note: potency is the fitted concentration of half-maximal effect; % of control where 0% means no effect; nearly all actives have a fitted effect of over 65% in size
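Compound titrations (5 concentrations, 24 h) on a stable cell line; DMSO and CCCP controls. Endpoint: fixed-cell PINK1 immunofluorescence with mitochondrial, cell and nuclear markers, scanned by microplate cytometer.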
Gal4-VP16 FLuc – VP16 counterscreen qHTS for inhibitors of ROR gamma transcriptional activity. AID 2546, 2010. actives 3.5% (n = 310,000). Drosophila S2 Gal4-VP16 UAS-luciferase, luminescence, 20 h. Potency, µM (highest dose often 53.6 µM), for the others: at the highest dose activity, negative = inhibition, most hits filed as inhibitors;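 note: Gal4-VP16 expression switched on by copper sulfate through the metallothionein promoter; potency is the fitted concentration of half-maximal effect; % is set by controls: 0 for no effect and ±100 for the full control effect; nearly all actives have a fitted effect of over 50% in size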
C127i cell count – Parental Cell Counter Screen Assay for Epigenetic Modulators: Hit Validation; shares compounds with Epigenetic reg; mouse c127i parental cells, fluorescent cell count, 30 h; Potency, µM, without a hit: at the highest dose fluorescent cell count, hits mostly activators; actives 20% (n = 60); AID 493065, 2011
HCC4017 tox – HCC4017 Cell Viability Secondary Assay for qHTS Assay for Epigenetic Modulators; shares compounds with Epigenetic reg; HCC4017 NSCLC viability, CellTiter-Glo ATP luminescence, 72 h; Potency, µM (series often up to 46.1 µM), inactives show top-dose activity change, negative = cytotoxicity, actives largely listed as cytotoxic; actives 30% (n = 45)
H358 viab – H358 Cell Viability Secondary Assay for qHTS Assay for Epigenetic Modulators: Round 2. H358 NSCLC viability, ATP luminescence, 72 h. AID 493074, 2011. shares compounds with Epigenetic reg. actives 30% (n = 45). Potency, µM (titrated, usually from 46.1 µM), for inactives: top-dose activity change, negative = viability loss, most hits filed as cytotoxic
ClpP inh valid – qHTS Assay for Activators of ClpP: Hit Validation of Inhibitors. shares compounds with ClpP mod. purified B. subtilis ClpP, FRET-FV substrate cleavage, 20 min. AID 743245, 2014. actives 40% (n = 470). Potency, µM (top dose mostly 57.5 µM), inactives show at the top dose activity change, negative = inhibition, hits mostly inhibitors; note: potency is the fitted concentration of half-maximal effect; % is set by controls: 0 for no effect and ±100 for the full control effect; nearly all actives have a fitted effect of over 70% in size
Numbers without * were called inactive; ? = inconclusive; / = not tested or not shown; [ ] = dose if it differs, or a comment. Unless noted, calls come from the whole dose curve; as a rule, active = well fitted curve in the direction sought with a large enough effect; inconclusive = small, poorly fitted or top-dose-only effect, or another doubt; inactive = no such curve, though single readings can be large; an effect the other way counts as inactive or inconclusive.

SMILES	ClpP mod	Sfp PPTase inh	RORgamma inh	Epigenetic reg	PINK1 modulator	Gal4-VP16 FLuc	ClpP inh valid	others
O=C(Cc1cccs1)NCc1cc(Cl)cc(Cl)c1	/	7%	4%	/	2%	8%	/
O=[N+]([O-])c1ccc2c(c1)C=C/C2=C\c1ccccc1	0%	/	/	/	1%	/	/
C(=N\Nc1nc(-c2ccccn2)nc2ccccc12)/c1ccccc1	/	-2%	0.089µM*	10µM*	-1%	0.5µM*	/	C127i cell count=5%;HCC4017 tox=0.4µM*;H358 viab=?
CCCCCn1c(=O)[nH]c2cc(C(=O)NC(C)CC)ccc2c1=O (stereo not drawn)	-12%	/	/	-1%	1%	/	/
COc1ccc(C2CC(=O)N(Cc3cccc(C)c3)c3c2c(C)nn3-c2nc(C)cc(C)n2)c(OC)c1 (stereo not drawn)	2%	/	/	3%	0%	/	/
O=C1CN(c2nc(-c3ccccc3)c3cc(Cl)ccc3n2)c2ccccc2N1	-4%	13%	13%	?	?	-24%	/	C127i cell count=14%;HCC4017 tox=-26%;H358 viab=?
CC(C)COc1ccc(C(=O)Nc2cc(S(=O)(=O)N3CCOCC3)ccc2N2CCCC2)cc1	47%	/	/	/	1%	/	-11%
Cc1ccc(-c2nn(-c3ccccc3)cc2C(=O)O)o1	/	-101%	25%	-2%	/	-8%	/
O=C(NC(=S)Nc1cccc(NC(=S)NC(=O)c2ccccc2)c1)c1ccccc1	/	/	/	/	7%	/	/
Cc1ccc(CNC(=O)NC2CCCCC2)cc1	1%	11%	30%	-4%	-2%	5%	/
Cc1c(Cl)ccc(S(=O)(=O)N2CCN=C2c2ccccc2)c1Cl	-3%	-27%	23%	-1%	2%	3%	/
CC1=C(c2ccc(C)c(C)c2)S(=O)(=O)N(Cc2ccc(C(=O)NCc3cccc(C)c3)cc2)C1=O	10µM*	/	/	1%	-1%	/	15µM*
CCOc1ccc(CNC(=O)c2cc3oc4ccccc4c3n2C)cc1	6.3µM*	3%	11%	4%	-1%	2%	-20%
CCCN(CCC)CCCNC(=O)c1cc2c(=O)n(C)c3ccccc3c2s1	4%	/	/	-1%	0%	/	/
CC(=O)N[C@@H](CSC(=O)[C@]1([C@@H](O)C(C)C)NC(=O)[C@H](C)[C@@H]1O)C(=O)O	/	1%	?	?	/	-27%[10 µM]	/	C127i cell count=25µM*
COc1ccc(S(=O)(=O)N2CCOCC2)cc1NC(=O)c1ccccc1-c1ccc(C(F)(F)F)cc1	51%	-13%	4%	0%	12%	3%	?
O=S(=O)(c1ccc(-c2csc(Nc3ccc(Br)cc3)n2)cc1)N1CCCC1	3.2µM*	2%	-11%	6%	7%	-29%	27µM*
CC1CC(Nc2ccccc2N)=CC(=O)O1 (stereo not drawn)	-3%	21%	27%	-2%	1%	15%	/
Cn1c(C(=O)NCCC2=CCCCC2)cc2c(=O)n3ccccc3nc21	7.9µM*	0%	-13%[0.365 µM]	0%	1%	/	-16%
COc1ccc2c(C)cc(SCC(=O)N(C)C3CCS(=O)(=O)C3)nc2c1 (stereo not drawn)	/	21%	16%	10µM*	-1%	5%	/	C127i cell count=?;HCC4017 tox=-14%;H358 viab=-8%
CCN(Cc1nc(-c2cccc(C)c2)no1)C(=O)c1ccc2c(c1)OCO2	8.9µM*	3%	?	/	6%	4%	-1%
Cc1cc2c(cc1S(=O)(=O)N(CCO)Cc1ccccc1)OCC(=O)N2	0%	/	/	-2%	0%	/	/
COc1ccc(NC(=O)c2ccco2)cc1NC(=O)COc1cc(C)ccc1C(C)C	49%	/	/	-1%	3%	/	2%
S=C(NCCNC(=S)Nc1ccccc1Cl)Nc1ccccc1Cl	/	2%	?	/	2%	-15%	/
COc1cc(OC)c(CNC2CCCCCC2)cc1Br	2.8µM*	14%	25%	2%	1%	-10%	0%
SMILES	ClpP mod	Sfp PPTase inh	RORgamma inh	Epigenetic reg	PINK1 modulator	Gal4-VP16 FLuc	ClpP inh valid	others
COc1ccc(-c2nnc(-c3ccc(OCC(C)C)cc3)o2)cc1	7.9µM*	4%	-38%	-1%	18%	-17%	19µM*
Cc1ccccc1C(=O)Nc1cccc(OCc2cc(=O)n3c4c(sc3n2)CCCC4)c1	-28%	/	/	0%	1%	/	/
O=S(=O)(c1ccc2c(Cl)cccc2c1)N1CCN(c2nc(-c3cccs3)nc3ccccc23)CC1	4.5µM*	/	/	/	5%	/	22µM*
Cc1ccc(CCNC(=O)c2ccc(CSc3nc4ccncc4n3Cc3ccc(F)cc3)cc2)cc1	-5%	/	/	0%	1%	/	/
N#Cc1sc2nc(-c3ccccc3)cc(C(F)(F)F)c2c1N	2%	-2%	6%	?	11µM*	2%	/	C127i cell count=16µM*
Cc1cc(C)cc(NC(=O)c2sc3nc[nH]c(=O)c3c2C)c1	-8%	/	/	1%	3%	/	/
CCN(CC(=O)Nc1c(F)cccc1F)C(=O)Cc1csc(-c2ccc(OC)c(OC)c2)n1	3.2µM*	/	/	/	0%	/	12µM*
Cc1cccc(C(=O)N2CCN(Cc3ccc4c(c3)OCO4)CC2)c1	-2%	19%	56%	1%	-1%	2%	/
Cc1cc(/C=C2/C(=O)N(C)C(=S)N2C)ccc1N1CCCC1	1%	-8%	13%	?	?	-6%	/
COc1ccc(Br)cc1CNC(=O)CCc1cn(Cc2ccc(C)cc2)c2ccccc12	-16%	/	/	0%	1%	/	/

Screens: PubChem, National Center for Advancing Translational Sciences (NCATS)
